According to PubChem BioAssay (NCI):
This is part of a sample that, as a whole, favours compounds with a hit. Of some 83,000 tested, about 20% had one in any assay.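 Plates (96-well) were seeded with cells, treated with compound at one concentration, and incubated for 48 hours before percent growth was determined.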 A number with no mark means an inactive call. Activity calls are given as the source filed them. How the source made its calls: active means growth percent below 10; inactive means the rest.

Columns and labels:
Experiment in all cases: NCI-60 one-dose screen, 48 h (100 = growth as untreated, 0 = no growth, -100 = all killed)
Settings in all cases: 10 µM unless noted
HCT-15 colon = test system: HCT-15 colon
HT29 colon = test system: HT29 colon
SNB-75 CNS = test system: SNB-75 CNS
SNB-19 CNS = test system: SNB-19 CNS
U251 CNS = test system: U251 CNS
PC-3 prostate = test system: PC-3 prostate
SK-MEL-5 melanoma = test system: SK-MEL-5 melanoma
UACC-62 melanoma = test system: UACC-62 melanoma
LOX IMVI melanoma = test system: LOX IMVI melanoma
SK-MEL-28 melanoma = test system: SK-MEL-28 melanoma
SK-MEL-2 melanoma = test system: SK-MEL-2 melanoma
EKVX NSCLC = test system: EKVX NSCLC
SN12C renal = test system: SN12C renal
UO-31 renal = test system: UO-31 renal
TK-10 renal = test system: TK-10 renal
A498 renal = test system: A498 renal
CCRF-CEM leukemia = test system: CCRF-CEM leukemia
MOLT-4 leukemia = test system: MOLT-4 leukemia

Structure (SMILES) | growth (HCT-15 colon) | growth (HT29 colon) | growth (SNB-75 CNS) | growth (SNB-19 CNS) | growth (U251 CNS) | growth (PC-3 prostate) | growth (SK-MEL-5 melanoma) | growth (UACC-62 melanoma) | growth (LOX IMVI melanoma) | growth (SK-MEL-28 melanoma) | growth (SK-MEL-2 melanoma) | growth (EKVX NSCLC) | growth (SN12C renal) | growth (UO-31 renal) | growth (TK-10 renal) | growth (A498 renal) | growth (CCRF-CEM leukemia) | growth (MOLT-4 leukemia)
NS(=O)(=O)c1ccc(Nc2nc(O)c(/C=C3\C=Nc4ccccc43)s2)cc1 | 107% | 114% | 93.7% | 91.6% | 94.6% | 92.1% | 101% | 82.6% | 97.3% | 110% | 103% | 98.2% | 91.1% | 70.7% | 112% | 106% | 85.6% | 95.4%
C=C1C(=O)O[C@H]2[C@H]1CC/C(C(=O)NCCOCCOCC(=O)Nc1ccc(OC)c(C(N)=O)c1O)=C\CC[C@@]1(C)O[C@@H]21 | 101% | 88.1% | 83.1% | 95.1% | 89.8% | 97% | 102% | 92.6% | 95.3% | 84.7% | 82.1% | 95.7% | 94.3% | 87.3% | 76.1% | 105% | 64.6% | 66.2%
CCCCOc1c(N)cccc1C(=O)OCCN(CC)CC | 109% | 85.8% | 102% | 99.9% | 96.5% | 86.8% | 105% | 95.2% | 102% | 112% | 96.6% | 104% | 95.7% | 80.8% | 81.8% | 90.5% | 90.6% | 60.2%
CCOc1ccc(-n2c(-c3cc(OC)c(OC)c(OC)c3)nnc2-c2ccc(OC)cc2N)cc1 | 64.9% | 52.7% | 76.3% | 75.5% | 65.6% | 63.3% | 66% | 66.7% | 80.3% | 80.2% | 65.6% | 82.4% | 91.5% | 57.4% | 70% | 67.3% | 42.3% | 36.8%
CCCCCC/C=N/Nc1ccc([N+](=O)[O-])cn1 | 102% | 81.5% | 105% | 108% | 110% | 93.2% | 113% | 102% | 83.2% | 109% | 89.6% | 101% | 110% | 84.6% | 94.8% | 103% | 100% | 103%
COc1ccc(NC(=O)COCCOCCNC[C@@H]2C(=O)O[C@H]3[C@H]2CC/C(COC(=O)OC/C2=C/CC[C@@]4(C)O[C@H]4[C@H]4OC(=O)[C@@H](CN(C)C)[C@@H]4CC2)=C\CC[C@@]2(C)O[C@@H]32)c(O)c1C(N)=O | 17.1% | 14% | 84.1% | 94.1% | 80.8% | 80.2% | 85.7% | 43% | 35.1% | -6.54% (active) | 68.3% | 81.5% | 40% | 2.07% (active) | -0.421% (active) | 96.2% | -9.68% (active) | -5.18% (active)
CC1CCC(C(C)C)C(NN)C1 (stereo unspecified) | 104% | 77.1% | 103% | 106% | 96.3% | 93.9% | 102% | 96.7% | 103% | 111% | 101% | 102% | 102% | 88.8% | 96.5% | 105% | 89.5% | 65.9%
O[C@@H]1CCO[C@H](c2ccc3ccccc3c2)C1 | 85.9% | 100% | 97.2% | 101% | 96.7% | 95.5% | 102% | 100% | 102% | 111% | 96% | 102% | 101% | 93.4% | 93.9% | 73.3% | 103% | 99.1%
Cc1cc(C)c(O)c(C(=O)CC(Br)C(=O)O)c1 (stereo unspecified) | 103% | 99.1% | 102% | 108% | 100% | 89.7% | 101% | 95.7% | 93.1% | 101% | 89.5% | 99.4% | 110% | 77.7% | 107% | 117% | 65.2% | 88.5%
COc1ccc(/C(Cl)=N/N=C(\Cl)c2cc(OC)c(OC)c(OC)c2)cc1OC(C)=O | 100% | 79.2% | 78.7% | 92.3% | 89.6% | 74.8% | 94.8% | 93.9% | 96.7% | 110% | 92.3% | 111% | 96.1% | 65.5% | 81.1% | 90.2% | 94.4% | 82.4%
C=CC(=O)NC(=O)Nc1ccccc1Cl | 67.9% | 70.2% | 83.8% | 72.5% | 81.7% | 78.2% | 96.6% | 93.4% | 86.1% | 109% | 86% | 94.7% | 83.5% | 59.8% | 45.2% | 109% | 37.2% | 39.6%
C#C[C@@]1(O)[C@@H](CO)O[C@@H](n2cc(Br)c3c(Cl)ccnc32)[C@@H]1O | 8.13% (active) | 12.2% | 35.9% | 37.1% | 70.9% | -25.7% (active) | 73.7% | 68% | -34% (active) | 98.9% | 68.7% | 58.7% | 23.7% | 45.2% | 63.3% | -20% (active) | 12.8% | 1.9% (active)
CCc1c(C)c2cc(-n3c(-c4ccc(OC)cc4)csc3=N)c(O)c(C)c2oc1=O | 9.38% (active) | 5.28% (active) | -2.92% (active) | 21.7% | 10.8% | 12.9% | 4.4% (active) | 2% (active) | 5.9% (active) | 28.6% | 10.7% | 19.4% | 10.2% | 14.3% | 64.7% | 17.1% | 7.21% (active) | 6.48% (active)
C=C1C(=O)O[C@H]2[C@H]1CC/C(COC(=O)n1ccnc1C)=C\CC[C@@]1(C)O[C@@H]21 | 93.6% | 95.4% | 93.2% | 95.3% | 95.1% | 97.2% | 106% | 98.6% | 95% | 100% | 86.8% | 98.4% | 103% | 83.1% | 94.3% | 105% | 70.4% | 79.8%
Nc1nc(-c2cc3c(cc2Cl)NC(=O)/C3=C/c2ccccc2)cs1 | 35.5% | 35.8% | 64.8% | 59.7% | 40.3% | 46.4% | 24.7% | 43% | 3.66% (active) | 76.1% | 71.3% | 34.7% | 51.9% | 45.6% | 100% | 60% | 16.1% | 21.8%
COc1cc(Cn2cc3c(c2)-c2onc(CO)c2CC3)cc(OC)c1OC | 89% | 104% | 82% | 94.5% | 97.6% | 88.7% | 83.3% | 80.3% | 94.7% | 93.7% | 90.2% | 90.3% | 94.3% | 68.4% | 96.4% | 97.5% | 91.3% | 95.8%
CCn1c(C)nc([N+](=O)[O-])c1Sc1nc(N)nc2nc[nH]c12 | 40.7% | 29.3% | 44.7% | 95.1% | 55.1% | 52.7% | 59.2% | 1.74% (active) | 7.51% (active) | 81.3% | 40.5% | 38.9% | 33% | 37.5% | 34.5% | 57% | 11.8% | 14.3%
